This is part of a sample that, as a whole, favours compounds with a hit. Of some 79,000 tested, about 15% had one in any assay. Calls of active or inactive are those of the source. Cut-off read from the data, not from the text of the source: active = growth inhibition above about 70%; inactive = the rest.
Key:
[1] = NCI Yeast Anticancer Drug Screen. Data for the rad50 strain (AID 155);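 note: 0% = growth of vehicle-only cultures of the same strain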; settings: S. cerevisiae rad50 strain growth inhibition; at 50.0 µM; stronger effect = higher value
Summary of the method: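 Cells are treated with compound, grown, and their growth is then scored against vehicle-only cultures of the same repair-deficient yeast strain.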

[2] = NCI Yeast Anticancer Drug Screen. Data for the mec2-1 strain (AID 157); settings: S. cerevisiae mec2-1 strain, at 50.0 µM, stronger effect = higher value
Summary of the method: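 Yeast mec2-1 mutant treated with compound. Readout: growth inhibition vs vehicle controls.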

[3] = NCI Yeast Anticancer Drug Screen. Data for the sgs1 mgt1 strain (AID 161);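 note: 0% = growth of cultures given vehicle only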; settings: S. cerevisiae sgs1 mgt1 strain, at 50.0 µM, stronger effect = higher value
Summary of the method: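 Read-out: growth inhibition vs vehicle controls. Cells: mutant yeast strain deficient in DNA damage repair.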

[4] = NCI Yeast Anticancer Drug Screen. Data for the cln2 rad14 strain (AID 165);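 note: 0% = growth equal to vehicle treated cultures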; settings: S. cerevisiae cln2 rad14 strain, at 50.0 µM, stronger effect = higher value
Summary of the method: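 cln2 rad14 yeast strain; compound exposure; growth inhibition read vs vehicle controls.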

[5] = NCI Yeast Anticancer Drug Screen. Data for the bub3 strain (AID 167); settings: S. cerevisiae bub3 mutant strain, at 50.0 µM, stronger effect = higher value
Summary of the method: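 Part of a panel of yeast mutants defective in DNA damage repair or cell cycle regulation. Each strain is grown with compound, and inhibition is calculated relative to solvent-treated cultures.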

[6] = NCI Yeast Anticancer Drug Screen. Data for the mlh1 rad18 strain (AID 175); settings: S. cerevisiae mlh1 rad18 strain growth inhibition; at 50.0 µM; stronger effect = higher value
Summary of the method: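 Yeast w/ defined DNA-repair lesions; compound exposure; growth vs vehicle controls → % inhibition.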

Measured: growth inhibition

NC(=O)C(=Cn1c(=S)[nH]c2ccccc21)C(N)=O
inactive: [1] -51.9% | [2] -23.2% | [3] -19.1% | [4] -0.5% | [5] -1.8% | [6] -28.2%

C=C(C(=O)O)C1CC[C@@]2(C)CC(O)CC(=C)C2C1 (some centres not stated)
inactive: [1] 16.4% | [2] -0.95% | [3] -8.1% | [4] 5.3% | [5] -2.9% | [6] 14.7%

Cn1nc2c(c1-c1ccncc1)CCc1ccccc1-2
inactive: [1] 3.9% | [2] 65.3% | [3] 36% | [4] -3.55% | [5] 66.1% | [6] 24.6%

CCCOC(=O)c1c(C)c(C)cc(C)c1C
inactive: [1] 5.9% | [2] 1.75% | [3] 14.6% | [4] 11.8% | [5] -1.3% | [6] -12.3%

c1cc2cc3c4c5c(cc6ccc7cc8cc9c%10c8c8c7c6c5c8c5c%10c(c1C9N1CCOCCOCCOCCOCCOCC1)c2c45)C3 (configuration not stated)
inactive: [1] -15.1% | [2] -2.35% | [3] 3.1% | [4] 17.7% | [5] 3.35% | [6] -9.9%

COc1ccc(C2c3cc4c(cc3OC3(N5CCCC5)CCCC23)OCO4)c(OC)c1 (configuration not stated)
inactive: [1] 0.85% | [2] -6.8% | [3] -1.5% | [4] 14.2% | [5] 15.2% | [6] 11.6%

COc1cc(/C=N/NC(N)=S)cc(OC)c1
inactive: [1] -4.1% | [2] -11.2% | [3] -15.1% | [4] -35.9% | [5] -17.6% | [6] -11.8%

CCCCCN(CCCCC)C(=S)[S-].CCCCCN(CCCCC)C(=S)[S-].[Zn]
inactive: [2] 53.6% | [4] 46.4% | [5] 42.1% | [6] 60.8%
active: [1] 72.7% | [3] 72.1%

O=C(O)Cn1ccc(=O)c2c([N+](=O)[O-])cccc21
inactive: [1] 27.2% | [2] 16.1% | [3] 0.35% | [4] 5.3% | [5] 8.55% | [6] -51.6%

CC(=O)c1ccc(NC(=O)/C(=N\NC(N)=O)C(C#N)CC(C)(C)C=O)cc1 (configuration not stated)
inactive: [1] 29.3% | [2] 17.4% | [3] -2.55% | [4] 21.1% | [5] 33.6% | [6] 16.6%

C=CCOC(=O)Nc1cccc(O)c1
inactive: [1] 16.9% | [2] -5.95% | [3] 3.2% | [4] -57.6% | [5] -29.6% | [6] 1.4%

CCC(Cc1cnc2nc(N)nc(N)c2n1)c1ccc(C(=O)NC(CCC(=O)O)C(=O)O)cc1 (configuration not stated)
inactive: [1] -9.3% | [2] 18.9% | [3] 1.8% | [4] -12.2% | [5] -22.8% | [6] -14.5%

CC1(C)CC(=O)C(C)(CCc2ccccc2)C(=O)C1
inactive: [1] -2.8% | [2] 8.9% | [3] 13.7% | [4] -44.6% | [5] -11.4% | [6] -6.65%

CCCCCCCCCCCCCCCCCC(=O)NCCCNCCCNC(=O)CCCCCCCCCCCCCCCCC
inactive: [1] -10.9% | [2] -21.4% | [3] -12.2% | [4] 7.55% | [5] -17.5% | [6] -13.6%

Cc1cc2c(cc1Cl)S(=O)(=O)OC(c1ccc([N+](=O)[O-])cc1)=N2
inactive: [1] -3.25% | [2] -4.3% | [3] -0.1% | [4] 0.45% | [5] 19.1% | [6] -10.3%

CC(=O)Nc1cc2cc(NC(=O)C(Cl)(Cl)Cl)ccc2oc1=O
inactive: [1] -24.3% | [2] -17.4% | [3] -4.65% | [4] 0.55% | [5] -11.7% | [6] -24.6%

NC(=O)C(=CNC(=S)Nc1ccc(S(N)(=O)=O)cc1)C(N)=O
inactive: [1] -10.1% | [2] -31.1% | [3] -16.4% | [4] 2.9% | [5] -10.4% | [6] 0.5%

Cc1ccc(NC(=O)c2ccc(C)c(N)c2)c(C)c1
inactive: [1] -16.2% | [2] -21.2% | [3] -15.8% | [4] -9.7% | [5] -25.1% | [6] -5.7%

COc1ccc2c3c(ccc2c1)C1C(=O)OC(=O)C1CC3 (configuration not stated)
inactive: [1] -2.6% | [2] 8.6% | [3] 6.5% | [4] -36.6% | [5] -5.95% | [6] 11.2%

Cc1nsc2[nH]c(=O)n(Nc3ccc(O)cc3)c(=O)c12
inactive: [1] -13.6% | [2] 1.1% | [3] -18.7% | [4] 8.75% | [5] 5% | [6] -4.9%

CC[O-].CC[O-].O=C([CH-]C(=O)c1ccccc1)CCCCCCCCC(=O)[CH-]C(=O)c1ccccc1.[Ti+4]
inactive: [1] -37.5% | [2] -22.3% | [3] 5.1% | [4] 13.2% | [5] 2.85% | [6] 0.5%

O=[N+]([O-])c1cccc(S(=O)(=O)O)c1 (tested in a mixture with another compound)
inactive: [1] 15.3% | [2] -3.65% | [3] -0.1% | [4] -33.6% | [5] -2.2% | [6] -4.95%

OCCCCCOCc1ccccc1
inactive: [1] 18.9% | [2] 3.6% | [3] 42.1% | [4] 42.8% | [5] -8.65% | [6] 23.3%

CC(N=C(N)N)C(=O)O (configuration not stated)
inactive: [1] -11.9% | [2] 9.1% | [3] 0.15% | [4] -12.5% | [5] 5.3% | [6] 14%

Nc1ncnc2c1ncn2CCCCCO
inactive: [1] 5.15% | [2] 49.7% | [3] 13.7% | [4] 7.35% | [5] 3.45% | [6] 13.3%

CC(C(=O)c1ccccc1)C(=O)c1ccccc1
inactive: [1] -2.7% | [2] -13% | [3] -7.9% | [4] -9.95% | [5] -5.8% | [6] -1.65%

CCCCCCCCCC1OCC(COCC)O1 (configuration not stated)
inactive: [1] -2.6% | [2] -9% | [3] 7.5% | [4] -17.4% | [5] 14.8% | [6] -7.15%

CCCCOC(=O)c1ccc(NC(=O)Nc2cc([N+](=O)[O-])ccc2F)cc1
active: [6] 71.2%
inactive: [1] 56.4% | [2] 54.6% | [3] 63% | [4] 54.6% | [5] 12.3%

O=C(O[C@H]1[C@@H]2C=CO[C@@H](OC3OC(CO)C(O)C(O)C3O)[C@@H]2[C@@]2(CO)O[C@@H]12)c1ccc(O)c(O)c1 (some centres not stated)
inactive: [1] -20.3% | [2] -40% | [3] -4.6% | [4] 3.1% | [5] -8.35% | [6] 0.4%

N#C/C1=C(\N)CCSSSC1
inactive: [1] 30.8% | [2] 25.9% | [3] 17.4% | [4] 21.3% | [5] 9.5% | [6] -0.2%

NC(=O)c1csc([C@@H](O)Cc2ccccc2)n1
inactive: [1] -2.25% | [2] 3.5% | [3] 7.5% | [4] -7.7% | [5] 8.35% | [6] 7.95%

COC(=O)c1csnn1
inactive: [1] 1.2% | [2] 10.8% | [3] 12.7% | [4] 8.5% | [5] 4.3% | [6] 10.2%

CSc1ccc(C(=O)C[n+]2cc3ccccc3cc2C)cc1
inactive: [1] -34.4% | [2] -2.5% | [3] -16.1% | [4] -26.6% | [5] 2.75% | [6] 0.7%

Cc1ccc(S(=O)(=O)Nn2c(O)c(C#N)c(-c3ccc(Cl)cc3)c(C#N)c2=O)cc1
inactive: [1] 1.3% | [2] 20.3% | [3] 11.2% | [4] 11.5% | [5] 15.5% | [6] 32.3%

O=C(O)Cn1c(=O)ccc2ccccc21
inactive: [1] 4.4% | [2] -3.25% | [3] -8.55% | [4] -37.7% | [5] -7.7% | [6] 4.9%

O=C(O)CC1CC(=O)c2cccn21 (configuration not stated)
inactive: [1] -4.35% | [2] 4.85% | [3] -8.15% | [4] 3.6% | [5] 0.8% | [6] -34%

CC(C)(C)CP(=S)(CCP(CCP(=S)(CC(C)(C)C)CC(C)(C)C)CCP(=S)(CC(C)(C)C)CC(C)(C)C)CC(C)(C)C
inactive: [1] -0.75% | [2] -14.6% | [3] -18% | [4] 9.6% | [5] 0.65% | [6] -16.1%

Source: PubChem BioAssay (NCI)
